Experimental findings from PubChem BioAssay (NCI) are described below.

Among the test systems are DU-145 prostate; K-562 leukemia; MALME-3M melanoma; MDA-MB-231 breast; RXF 393 renal; SF-268 CNS; SF-295 CNS; SF-539 CNS; UACC-257 melanoma; M14 melanoma; HCT-15 colon; HT29 colon; SNB-75 CNS; SNB-19 CNS; U251 CNS; PC-3 prostate; SK-MEL-5 melanoma; UACC-62 melanoma; LOX IMVI melanoma; SK-MEL-28 melanoma.
Holding throughout (assay): NCI-60 one-dose screen, 48 h (100 = growth as untreated, 0 = no growth, -100 = all killed)
Common to all, as to conditions: 10 µM unless noted

The panel holds about 83,000 compounds, 20% with a hit somewhere; the sample as a whole holds those more often.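 The test compound was applied at a single concentration to cells in 96-well plates for 48 hours, and percent growth was recorded.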 A number with no mark means an inactive call. Activity calls are given as the source filed them. Rule for the calls: active = growth percent below 10; inactive = the rest.

As for `Cc1c(C(=O)N[C@@H](Cc2ccccc2)C(=O)C(=O)NCc2ccc(F)cc2)[nH]c2ccccc2c1=O`, the growth with DU-145 prostate is 105%; in the test with K-562 leukemia it was 84.2%; in the test on MALME-3M melanoma, 102%; in the test on MDA-MB-231 breast, 100%; in the test with RXF 393 renal, 103%; in the test with SF-268 CNS it was 97.4%. Besides, the growth was 105% with SF-295 CNS; 101% in the test on SF-539 CNS; 101% with UACC-257 melanoma; 103% in the test on M14 melanoma; 96.2% in the test with HCT-15 colon; 101% with HT29 colon. Besides, the growth with SNB-75 CNS is 88.5%; in the test on SNB-19 CNS, 96.9%; in the test with U251 CNS, 101%; in the test with PC-3 prostate, 86.5%; in the test with SK-MEL-5 melanoma, 98.7%; with UACC-62 melanoma it was 91.7%. Also, the results for the growth in the test on LOX IMVI melanoma and with SK-MEL-28 melanoma were 99.9% and 100%, respectively.
On to `O=C(CSc1nc2ccccc2[nH]1)Nc1cccc(Cl)c1`, for which the growth with DU-145 prostate was 101%; in the test on K-562 leukemia, 100%; in the test with MALME-3M melanoma, 97.2%; with MDA-MB-231 breast it was 76.5%; with RXF 393 renal it was 114%; in the test with SF-268 CNS, 97.1%. The growth in the test on SF-295 CNS is 104%; in the test with SF-539 CNS, 103%; in the test on UACC-257 melanoma, 117%; in the test with M14 melanoma, 105%; in the test with HCT-15 colon it was 109%; with HT29 colon, 112%. For the same molecule, the growth was 81.6% in the test with SNB-75 CNS; 91.4% in the test with SNB-19 CNS; 104% in the test with U251 CNS; 99.3% with PC-3 prostate; 104% in the test on SK-MEL-5 melanoma; 87.6% with UACC-62 melanoma. Moreover, the figures for the growth with LOX IMVI melanoma and with SK-MEL-28 melanoma were 99.6% and 106%, respectively.
As for `C#C[C@]1(O)CC[C@H]2[C@@H]3CC=C4c5sc(Nc6ccccc6)nc5CC[C@]4(C)[C@H]3CC[C@@]21C`, the growth was 16.2% in the test with DU-145 prostate; 9.63% (active) in the test with K-562 leukemia; 25.8% in the test with MALME-3M melanoma; 27.7% in the test on MDA-MB-231 breast; -53.1% (active) in the test with RXF 393 renal; 24.3% in the test on SF-268 CNS. The growth in the test on SF-295 CNS is -56.4% (active); in the test on SF-539 CNS it was -51.1% (active); in the test on UACC-257 melanoma, 30.4%; with M14 melanoma, 2.55% (active); in the test on HCT-15 colon it was -28.1% (active); with HT29 colon it was 6.31% (active). For the same molecule, the growth is -22.2% (active) with SNB-75 CNS; 49.4% in the test on SNB-19 CNS; 13.8% with U251 CNS; 10.4% with PC-3 prostate; 14.2% in the test on SK-MEL-5 melanoma; 19.6% in the test on UACC-62 melanoma. For the same molecule, the growth in the test with LOX IMVI melanoma is -6.23% (active); in the test with SK-MEL-28 melanoma, -19.9% (active).
`O=c1c2cc(F)ccc2sc2c(N3CCNCC3)nc3ccccc3c12`: the growth is -31.5% (active) with DU-145 prostate; -38.2% (active) in the test on K-562 leukemia; 84.8% in the test with MALME-3M melanoma; -29.1% (active) in the test on MDA-MB-231 breast; 58.1% in the test on RXF 393 renal; 55.1% in the test on SF-268 CNS. Moreover, the growth with SF-295 CNS is 92.1%; with SF-539 CNS, 29.8%; with UACC-257 melanoma, 92.1%; in the test on M14 melanoma it was -52.7% (active); with HCT-15 colon, -40.7% (active); in the test with HT29 colon, -37.7% (active). In addition, the growth in the test on SNB-75 CNS was 70.2%; in the test on SNB-19 CNS, 65.3%; with U251 CNS, -24.2% (active); in the test on PC-3 prostate, 48.7%; in the test with SK-MEL-5 melanoma it was 76.8%; with UACC-62 melanoma, 59.5%. The growth in the test with LOX IMVI melanoma was -99.1% (active); with SK-MEL-28 melanoma it was 57.7%.
As for `Nc1ccccc1-c1cc2c(c3c1[nH]c1ccccc13)CCCCC2`, the growth with DU-145 prostate is 102%; with K-562 leukemia it was 98%; in the test with MALME-3M melanoma it was 117%; with MDA-MB-231 breast, 90.3%; in the test on RXF 393 renal, 113%; in the test with SF-268 CNS, 97.2%. In addition, the growth is 103% in the test on SF-295 CNS; 116% with SF-539 CNS; 105% in the test on UACC-257 melanoma; 92.5% in the test with M14 melanoma; 86.9% with HCT-15 colon; 88% in the test with HT29 colon. For the same molecule, the growth with SNB-75 CNS was 105%; in the test with SNB-19 CNS it was 104%; in the test on U251 CNS, 103%; with PC-3 prostate, 92.1%; in the test with SK-MEL-5 melanoma, 93.8%; in the test on UACC-62 melanoma it was 95.4%. Further, the figures for the growth with LOX IMVI melanoma and in the test with SK-MEL-28 melanoma were 86.7% and 107%, respectively.
In the case of `CC(=O)N1N=C(c2ccc(Nc3nc(Nc4ccc(F)cc4)nc(Nc4ccc(Cl)cc4)n3)cc2)CC1c1ccc(Cl)cc1` (centres undefined), the growth with DU-145 prostate is 111%; in the test with K-562 leukemia, 88.1%; in the test on MALME-3M melanoma, 110%; in the test on MDA-MB-231 breast it was 76.2%; in the test with RXF 393 renal it was 88.8%; with SF-268 CNS it was 124%. Besides, the growth is 123% with SF-295 CNS; 109% in the test on SF-539 CNS; 104% in the test on UACC-257 melanoma; 108% with M14 melanoma; 93.4% in the test on HCT-15 colon; 106% with HT29 colon. For the same molecule, the growth in the test on SNB-75 CNS is 70.1%; in the test with SNB-19 CNS it was 83.5%; with U251 CNS, 94.7%; in the test on PC-3 prostate, 68.8%; with SK-MEL-5 melanoma, 105%; with UACC-62 melanoma, 99%. Moreover, the growth was 89.8% in the test with LOX IMVI melanoma and 121% with SK-MEL-28 melanoma.
With `O=c1[nH][n+](-c2ccc(Br)cc2)no1`, the growth is 57.9% in the test with DU-145 prostate; 10.9% in the test on K-562 leukemia; 60.3% with MALME-3M melanoma; 68.7% in the test with MDA-MB-231 breast; 105% in the test on RXF 393 renal; 32.8% with SF-268 CNS. The growth was 21.3% in the test with SF-295 CNS; 7.06% (active) in the test with SF-539 CNS; 55% in the test on UACC-257 melanoma; 74% in the test on M14 melanoma; 33.5% in the test with HCT-15 colon; 90% in the test on HT29 colon. Further, the growth in the test with SNB-75 CNS was 77.1%; in the test on SNB-19 CNS, 77.8%; in the test on U251 CNS it was 73.3%; with PC-3 prostate, 70.7%; with SK-MEL-5 melanoma it was 57.8%; with UACC-62 melanoma, 9.27% (active). Also, in the test on SK-MEL-28 melanoma, the growth is 61.2%.
